From PubChem BioAssay (EPA / NIEHS)
Results filed as inconclusive are left out. Active and inactive are the calls of the source. How the source made its calls: active means hit-call score of the fitted dose curve at least 0.9, where 1 is the maximum; inconclusive means response in the unintended direction; inactive means score below 0.9.

Molecular target: rat Adrenergic Receptor, Alpha 2 (Adra2), Non-selective Binding, Adra2a (gene 25083) (UniProt P22909)
Assay: NVS_GPCR_rAdra2_NonSelective: NovaScreen (NVS) G Protein-Coupled Receptor Assay for rat Adrenergic Receptor, Alpha 2 (Adra2), Non-selective Binding (AID 2283299)
How it was run: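 Filter-based scintillation counting of radioligand binding to rat cortical membrane receptors, measured 1.25 hours post-dosing; loss of signal versus DMSO indicates displacement. Initial single-concentration duplicate at 25 uM, then concentration series.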

Chain of rat Adrenergic Receptor, Alpha 2 (Adra2), Non-selective Binding, Adra2a (gene 25083) (P22909 whole entry, looked up): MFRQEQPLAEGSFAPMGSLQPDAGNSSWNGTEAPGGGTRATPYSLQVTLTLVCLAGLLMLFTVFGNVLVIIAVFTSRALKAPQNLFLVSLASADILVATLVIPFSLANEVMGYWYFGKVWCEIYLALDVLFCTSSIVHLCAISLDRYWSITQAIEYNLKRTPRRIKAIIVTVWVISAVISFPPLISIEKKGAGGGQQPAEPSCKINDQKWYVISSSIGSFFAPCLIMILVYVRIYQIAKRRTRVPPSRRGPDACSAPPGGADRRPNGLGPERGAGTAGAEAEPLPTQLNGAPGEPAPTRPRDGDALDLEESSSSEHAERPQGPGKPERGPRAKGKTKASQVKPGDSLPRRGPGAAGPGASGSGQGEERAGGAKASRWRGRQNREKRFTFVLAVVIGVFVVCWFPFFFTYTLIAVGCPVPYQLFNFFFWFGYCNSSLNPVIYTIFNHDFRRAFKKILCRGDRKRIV

AC50, active:
O=c1[nH]c2ccc(S(=O)CCN3CCC(Cc4ccc(F)cc4)CC3)cc2o1 (stereo not drawn) 1.88 µM, CC[C@H]1CC[C@H](NCc2cc3c(cc2OC)[C@H]2C[C@H]2C(=O)N3C)[C@H](c2ccccc2)N1 13.3 µM, Nc1ccc(Nc2ccccc2)cc1 25 µM, COc1cccc(-c2ccc(/C=C\CN3CCCCCC3)cc2Cl)c1 2.99 µM, CCN(C(=O)c1cc(C)cc(OC[C@H](C)Nc2ccncc2)c1)C(C)C 4.14 µM, COCCOc1cc2cc(C(=O)NC3CCN(C(C)C)CC3)n(CC(=O)Nc3ccc(Cl)cn3)c2cn1 10.1 µM

outcome, inactive:
CC(=O)OCCC(C)C, CCC(C)(C)C(=O)O[C@H]1C[C@@H](C)C=C2C=C[C@H](C)[C@H](CC[C@@H]3C[C@@H](O)CC(=O)O3)[C@H]21

Molecular target: rat Gamma-Aminobutyric Acid Type B Receptor (GABBR), Gabbr1 (gene 81657) (UniProt Q9Z0U4)
Assay: NVS_GPCR_rGABBR: NovaScreen (NVS) G Protein-Coupled Receptor Assay for rat Gamma-Aminobutyric Acid Type B Receptor (GABBR) (AID 2283301)
How it was run: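 Rat cortical membrane preparation, competitive radioligand binding for 1 h with filtration and scintillation readout. Actives from duplicate single-point 25 uM screening proceeded to concentration series with 50 uM top concentration.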

Chain of rat Gamma-Aminobutyric Acid Type B Receptor (GABBR), Gabbr1 (gene 81657) (Q9Z0U4 whole entry, looked up): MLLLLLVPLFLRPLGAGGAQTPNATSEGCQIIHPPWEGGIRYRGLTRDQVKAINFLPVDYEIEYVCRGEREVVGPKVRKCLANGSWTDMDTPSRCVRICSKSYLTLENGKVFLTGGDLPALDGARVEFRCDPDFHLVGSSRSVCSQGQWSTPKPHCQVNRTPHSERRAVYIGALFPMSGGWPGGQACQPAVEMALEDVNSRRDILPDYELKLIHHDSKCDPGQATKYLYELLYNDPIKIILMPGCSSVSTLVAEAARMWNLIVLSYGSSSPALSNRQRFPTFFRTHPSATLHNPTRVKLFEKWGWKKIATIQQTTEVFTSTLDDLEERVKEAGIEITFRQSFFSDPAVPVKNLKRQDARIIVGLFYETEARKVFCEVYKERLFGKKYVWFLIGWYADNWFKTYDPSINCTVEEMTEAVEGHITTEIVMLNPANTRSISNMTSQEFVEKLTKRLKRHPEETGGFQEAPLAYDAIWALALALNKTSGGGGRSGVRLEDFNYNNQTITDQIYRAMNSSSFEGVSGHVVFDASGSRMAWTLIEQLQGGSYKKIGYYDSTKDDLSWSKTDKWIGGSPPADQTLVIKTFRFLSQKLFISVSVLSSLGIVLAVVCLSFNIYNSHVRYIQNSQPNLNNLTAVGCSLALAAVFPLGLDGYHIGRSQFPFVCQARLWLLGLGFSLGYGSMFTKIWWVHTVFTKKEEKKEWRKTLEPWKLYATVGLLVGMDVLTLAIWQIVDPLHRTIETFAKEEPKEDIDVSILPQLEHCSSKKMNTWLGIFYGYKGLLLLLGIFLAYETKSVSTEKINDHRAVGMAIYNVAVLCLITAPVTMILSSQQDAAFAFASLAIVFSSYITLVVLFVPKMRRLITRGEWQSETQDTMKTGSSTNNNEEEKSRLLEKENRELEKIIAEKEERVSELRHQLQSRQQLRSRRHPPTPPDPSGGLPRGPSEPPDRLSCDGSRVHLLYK

outcome, inactive:
CCc1cc(SCc2sc(-c3ccc(C(F)(F)F)cc3)nc2CN2CCN(c3ccc(OC)cc3)CC2)ccc1OCC(=O)O, CC[C@H]1CC[C@H](NCc2cc3c(cc2OC)[C@H]2C[C@H]2C(=O)N3C)[C@H](c2ccccc2)N1, CNCc1ccc(NC(=O)c2c[nH]c3c2C(=O)CCC3)cc1

Molecular target: rat Histamine Receptor (H3), Hrh3 (gene 85268) (UniProt Q9QYN8)
Assay: NVS_GPCR_rH3: NovaScreen (NVS) G Protein-Coupled Receptor Assay for rat Histamine Receptor (H3) (AID 2283303)
How it was run: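 Filter-binding radioligand competition on rat forebrain membranes, 1 h incubation; compounds screened at 25 µM in duplicate and followed in concentration series to 50 µM, loss of bound signal vs DMSO.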

Chain of rat Histamine Receptor (H3), Hrh3 (gene 85268) (Q9QYN8 whole entry, looked up): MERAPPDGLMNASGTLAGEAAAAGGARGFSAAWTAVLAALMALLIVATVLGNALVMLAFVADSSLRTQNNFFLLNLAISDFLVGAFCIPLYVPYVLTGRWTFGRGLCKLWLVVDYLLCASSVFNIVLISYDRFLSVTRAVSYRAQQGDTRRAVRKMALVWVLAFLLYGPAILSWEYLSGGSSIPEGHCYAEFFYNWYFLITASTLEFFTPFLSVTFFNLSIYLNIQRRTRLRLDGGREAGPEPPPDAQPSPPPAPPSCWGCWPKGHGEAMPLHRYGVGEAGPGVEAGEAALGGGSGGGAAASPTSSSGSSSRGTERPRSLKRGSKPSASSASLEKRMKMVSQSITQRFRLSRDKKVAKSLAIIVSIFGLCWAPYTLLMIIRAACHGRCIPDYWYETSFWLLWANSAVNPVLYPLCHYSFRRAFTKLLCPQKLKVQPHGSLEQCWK

AC50, active:
CCOC(=O)c1ccc(C2CCC(NC[C@H](O)COc3ccc(O)c(NS(C)(=O)=O)c3)CC2)cc1 (stereo partly drawn) 23.4 µM, CCCN(C1CCN(C(=O)C2CCNCC2)CC1)[C@@H]1CCc2ccc(OC)cc2C1 0.914 µM, CC[C@H]1CC[C@H](NCc2cc3c(cc2OC)[C@H]2C[C@H]2C(=O)N3C)[C@H](c2ccccc2)N1 15 µM, CNS(=O)(=O)c1cc(C(=O)N2CCC(CCN3C4CCC3CC(n3c(C)nc5ccccc53)C4)(c3cccc(F)c3)CC2)c(Cl)cc1F (stereo not drawn) 1.85 µM, Nc1ccc(Nc2ccccc2)cc1 16.9 µM, CN(C)c1ccc(N=NS(=O)(=O)O)cc1 14.6 µM, COc1cccc(-c2ccc(/C=C\CN3CCCCCC3)cc2Cl)c1 10.1 µM, CCN(C(=O)c1cc(C)cc(OC[C@H](C)Nc2ccncc2)c1)C(C)C 2.93 µM, COCCOc1cc2cc(C(=O)NC3CCN(C(C)C)CC3)n(CC(=O)Nc3ccc(Cl)cn3)c2cn1 12.6 µM

outcome, inactive:
Cc1[nH]cnc1C[C@H]1CCc2c(C)c3ccccc3n2C1=O

Molecular target: Adra2b (gene 24174) (UniProt P19328)
Assay: NVS_GPCR_rmAdra2B: NovaScreen (NVS) G Protein-Coupled Receptor Assay for hybird cells Adrenergic, Alpha 2B Receptor (Adra2B) (AID 2283306)
How it was run: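 Compounds screened first at 25 uM in duplicate, with actives followed up in concentration-response; specific radioligand displacement from hybrid neuroglioma/blastoma cell membrane preparations measured by filter scintillation counting after 1 h, normalized to DMSO.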

Chain of Adra2b (gene 24174) (P19328 whole entry, looked up): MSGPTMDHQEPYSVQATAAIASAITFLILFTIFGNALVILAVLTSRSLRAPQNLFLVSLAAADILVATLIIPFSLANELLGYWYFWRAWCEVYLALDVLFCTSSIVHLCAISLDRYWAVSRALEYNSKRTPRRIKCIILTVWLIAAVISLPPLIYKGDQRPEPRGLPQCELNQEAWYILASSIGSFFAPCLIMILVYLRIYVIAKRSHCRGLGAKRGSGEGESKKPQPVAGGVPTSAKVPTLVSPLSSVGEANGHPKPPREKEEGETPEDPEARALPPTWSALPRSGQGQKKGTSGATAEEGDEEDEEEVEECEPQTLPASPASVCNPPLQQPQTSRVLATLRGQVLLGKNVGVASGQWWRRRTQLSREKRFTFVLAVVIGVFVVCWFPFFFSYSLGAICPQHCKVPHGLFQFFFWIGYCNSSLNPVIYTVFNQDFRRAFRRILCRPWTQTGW

AC50, active:
CCOC(=O)c1ccc(C2CCC(NC[C@H](O)COc3ccc(O)c(NS(C)(=O)=O)c3)CC2)cc1 (stereo partly drawn) 23.4 µM, CCOC(=O)COc1ccc2c(c1)CC(NCC(O)c1cccc(Cl)c1)CC2 (stereo not drawn) 11.2 µM, CCCN(C1CCN(C(=O)C2CCNCC2)CC1)[C@@H]1CCc2ccc(OC)cc2C1 7.66 µM, O=c1[nH]c2ccc(S(=O)CCN3CCC(Cc4ccc(F)cc4)CC3)cc2o1 (stereo not drawn) 0.609 µM, Cc1[nH]cnc1C[C@H]1CCc2c(C)c3ccccc3n2C1=O 3.68 µM, CC[C@H]1CC[C@H](NCc2cc3c(cc2OC)[C@H]2C[C@H]2C(=O)N3C)[C@H](c2ccccc2)N1 12.3 µM, CNS(=O)(=O)c1cc(C(=O)N2CCC(CCN3C4CCC3CC(n3c(C)nc5ccccc53)C4)(c3cccc(F)c3)CC2)c(Cl)cc1F (stereo not drawn) 7.6 µM, COc1cccc(-c2ccc(/C=C\CN3CCCCCC3)cc2Cl)c1 4.39 µM, CCN(C(=O)c1cc(C)cc(OC[C@H](C)Nc2ccncc2)c1)C(C)C 8.19 µM

outcome, inactive:
COc1ccc(-n2nc(C(F)F)cc2-c2ccc(S(C)=O)cc2)cc1 (stereo not drawn), O=C(O)CCN(C1(C(=O)NO)CCCC1)S(=O)(=O)c1ccc(Oc2ccc(F)cc2)cc1, CNCc1ccc(NC(=O)c2c[nH]c3c2C(=O)CCC3)cc1

Molecular target: rat Neurokinin-1 Receptor (NK1), Tacr1 (gene 24807) (UniProt P14600)
Assay: NVS_GPCR_rNK1: NovaScreen (NVS) G Protein-Coupled Receptor Assay for rat Neurokinin-1 Receptor (NK1) (AID 2283309)
How it was run: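 Competitive radioligand binding to NK1 in rat submaxillary membranes, 1 h incubation, filtration and scintillation read-out. Compounds first screened at 25 uM in duplicate, then concentration-response for actives; signal loss relative to DMSO.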

Chain of rat Neurokinin-1 Receptor (NK1), Tacr1 (gene 24807) (P14600 whole entry, looked up): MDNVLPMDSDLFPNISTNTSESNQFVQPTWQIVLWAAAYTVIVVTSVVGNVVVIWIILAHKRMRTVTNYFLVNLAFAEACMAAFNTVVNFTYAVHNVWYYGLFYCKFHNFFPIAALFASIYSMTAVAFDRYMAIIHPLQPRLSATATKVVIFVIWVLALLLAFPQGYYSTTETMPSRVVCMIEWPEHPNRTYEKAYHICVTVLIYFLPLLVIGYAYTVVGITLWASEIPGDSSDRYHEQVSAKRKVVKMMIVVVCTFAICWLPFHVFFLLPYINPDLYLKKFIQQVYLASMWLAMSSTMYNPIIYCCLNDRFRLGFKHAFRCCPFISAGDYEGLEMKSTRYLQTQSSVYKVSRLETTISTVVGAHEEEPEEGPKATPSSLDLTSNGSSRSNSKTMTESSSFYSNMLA

outcome, inactive:
CCOC(=O)c1ccc(C2CCC(NC[C@H](O)COc3ccc(O)c(NS(C)(=O)=O)c3)CC2)cc1 (stereo partly drawn), CCCN(C1CCN(C(=O)C2CCNCC2)CC1)[C@@H]1CCc2ccc(OC)cc2C1, Cc1[nH]cnc1C[C@H]1CCc2c(C)c3ccccc3n2C1=O, CCCCC(CC)COC(=O)CCCCCCCCC(=O)OCC(CC)CCCC (stereo not drawn), CCOC(=O)CC(CC(=O)OCC)(OC(C)=O)C(=O)OCC

AC50, active:
COc1ccc(-n2nc(C(F)F)cc2-c2ccc(S(C)=O)cc2)cc1 (stereo not drawn) 25 µM, CC[C@H]1CC[C@H](NCc2cc3c(cc2OC)[C@H]2C[C@H]2C(=O)N3C)[C@H](c2ccccc2)N1 0.296 µM, CNS(=O)(=O)c1cc(C(=O)N2CCC(CCN3C4CCC3CC(n3c(C)nc5ccccc53)C4)(c3cccc(F)c3)CC2)c(Cl)cc1F (stereo not drawn) 25 µM, CCOc1cccc(-n2cc(C(=O)N3CCN(c4cc(C(=O)O)c5ccccc5c4)CC3)nc2-c2ccc(C)cc2)c1 14.8 µM, Cn1c(=O)cc(Oc2ccc(F)cc2F)c2cnc(NCC(C)(C)O)nc21 20.3 µM
